# Screens from PubChem BioAssay.
# An excerpt weighted towards active compounds, which were near 3.5% of everything screened.
# KCNK3 block: human KCNK3 channel inhibition, primary screen | B-score at 10 µM | actives 0.84% (n = 340,000) | CHO-KCNK3 thallium flux, FluxOR fluorescence; stronger effect = lower value;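 active = B-score under library mean minus 4 SD, starting fluorescence ratio at most library mean plus 5 SD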;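 also: more negative B-score means stronger inhibition of thallium flux through KCNK3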
# Target sequence (O14649 whole entry, looked up): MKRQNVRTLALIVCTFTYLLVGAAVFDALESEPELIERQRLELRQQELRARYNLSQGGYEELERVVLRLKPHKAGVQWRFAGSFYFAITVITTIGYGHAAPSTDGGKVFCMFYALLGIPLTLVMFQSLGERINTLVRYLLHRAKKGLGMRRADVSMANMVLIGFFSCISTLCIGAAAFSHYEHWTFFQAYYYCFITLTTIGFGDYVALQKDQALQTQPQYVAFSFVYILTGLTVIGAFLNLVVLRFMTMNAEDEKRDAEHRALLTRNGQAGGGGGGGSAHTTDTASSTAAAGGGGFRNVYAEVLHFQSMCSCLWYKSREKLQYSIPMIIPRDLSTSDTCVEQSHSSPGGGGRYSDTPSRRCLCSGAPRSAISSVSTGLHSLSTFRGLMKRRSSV
# ANO1 activ: activates or potentiates the mouse TMEM16A chloride channel | actives 0.3% (n = 340,000) | HEK293 TMEM16A/YFP-H148Q/I152L, iodide quench fluorescence; stronger effect = lower value | B-score at 10 µM | Q8BHY3;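 active = fluorescence-ratio B-score plate-corrected deviation score at least 3 library SD below zero, with starting fluorescence score within 5 deviations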;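 also: channel opened by trigger with iodide after compound preincubation; score built on the fluorescence ratio of max minus min over baseline; more negative score means more quench and so TMEM16A activation or potentiation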
# Kir21 inh: inhibitors of mouse Kir2.1 inward-rectifier potassium channel; P35561; HEK293-Kir2.1, FluxOR thallium flux fluorescence; stronger effect = lower value; B-score at 10 µM; actives 0.85% (n = 310,000);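 active = fluorescence ratio B-score at or below minus 3 SD of library scores, with starting-brightness B-score within 2 SD, cut at about -4.2 in these data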;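 also: channel flux triggered by added potassium and thallium sulfate stimulus; B-score of peak minus minimum fluorescence over baseline after thallium stimulus; more negative B-score means stronger Kir2.1 block with less thallium influx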
# KCNK9 inh: blocks the human KCNK9 two-pore domain potassium channel | actives 1.2% (n = 310,000) | Q9NPC2 | HEK293 KCNK9, FluxOR thallium flux fluorescence; stronger effect = lower value | B-score at 10 µM;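 active = ratio B-score over 3 SD below the library mean, with starting fluorescence within 5 SD of its mean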;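 also: negative B-score means less thallium flux so channel inhibition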
# TMEM16A inh: inhibitors of mouse TMEM16A calcium-activated chloride channel; Q8BHY3; AID 588511; actives 1.2% (n = 310,000); HEK293 TMEM16A/YFP iodide influx fluorescence, ionomycin; normalized B-score (activity score, 25-100; higher = stronger inhibition) at 10 µM;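 active = ratio plate-corrected score three or more library SD toward inhibition, starting fluorescence score within five deviations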;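 also: score derived from kinetic fluorescence span divided by baseline fluorescence per well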
# TMEM16A reconf: reconfirmed blocker of mouse TMEM16A calcium-activated chloride channel | inhibition, % at 10 µM | shares compounds with TMEM16A inh | HEK293 TMEM16A/YFP-H148Q, iodide quench fluorescence; ionomycin added to raise cell calcium | actives 39% (n = 2,300);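 active = mean duplicate percent inhibition, scaled so buffer wells are 0 and the reference blocker 100, over three buffer SD above buffer mean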
# TMEM16A Ca cntr: alters calcium mobilization in TMEM16A HEK293 cells, counter-screen | shares compounds with TMEM16A inh | TMEM16A/YFP HEK293, Fluo4 calcium mobilization | calcium response (% of ionomycin), % at 10 µM | actives 2% (n = 2,300) | AID 652231;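 active = duplicate-averaged calcium signal over 20% of the ionomycin maximum, relative to buffer baseline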;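 also: each well's signal is peak minus trough fluorescence divided by its pre-addition baseline; 0% = buffer wells and 100% = ionomycin wells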
# Parental YFP cnt: acts in parental YFP-HEK293 cells lacking TMEM16A, counter-screen; shares compounds with TMEM16A inh; iodide YFP quench, ionomycin; YFP ratio F(max-min)/F0 at 10 µM; 2,300 tested, under 10 active; AID 652233;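 active = yellow fluorescent protein signal ratio exceeding the buffer control mean by over 5 SD of those controls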;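 also: ratio is mean of duplicate wells from kinetic YFP trace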
# ClC-1 rat inh: rat ClC-1 inhibition, TMEM16A specificity screen | shares compounds with TMEM16A inh | ratio percent, % at 10 µM | CHO ClC-1-YFP, iodide influx fluorescence quench; iodide control reads 0, buffer control 100 | 2,300 tested, under 10 active;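 active = duplicate-mean ratio percent above the mean of iodide-only control wells, which defines zero, plus 5 of their SD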;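 also: higher percent means stronger block of ClC-1 iodide influx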
# KCNK3 confirm: human KCNK3 channel inhibition, confirmation assay; shares compounds with KCNK3 block; CHO-KCNK3 thallium flux, FluxOR fluorescence; 0% buffer, 100% carvedilol maximal block; ratio percent of control, % at 10 µM; actives 99% (n = 2,400);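 active = ratio percent of control, averaged over triplicates, above buffer control mean plus 5 SD, cut at about 64% in these data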;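 also: ratio is the fluorescence rise from min to max over baseline after thallium stimulus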
# KCNK3 uninduced: KCNK3 inhibitor counter-screen hit in non-induced cells; shares compounds with KCNK3 block; non-induced KCNK3 parental cells, FluxOR thallium flux; stronger effect = lower value; thallium flux ratio (lower = more inhibition) at 10 µM; actives 40% (n = 2,400); AID 651747;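 active = thallium flux ratio, averaged over three wells, more than 5 SD below the buffer control mean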;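 also: host cells are CHO cells without KCNK3 induction; ratio is peak minus trough fluorescence over baseline then normalized to buffer controls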
# An asterisk follows results filed as active; i = inactive; . = no result given.
SMILES,KCNK3 block,ANO1 activ,Kir21 inh,KCNK9 inh,TMEM16A inh,KCNK3 confirm,KCNK3 uninduced,others
COc1ccc(CN2CCN(c3ncnc4scc(-c5ccc(F)cc5)c34)CC2)cc1,i,i,-0.53,i,i,.,.,
CCS(=O)(=O)c1ccc(O)c(NC(=O)c2cc(OC)c(OC)c(OC)c2)c1,i,i,-1.4,i,i,.,.,TMEM16A reconf=i;TMEM16A Ca cntr=i;Parental YFP cnt=-1.1;ClC-1 rat inh=-6
CCc1noc(C)c1C(=O)N(Cc1ccccc1)c1c(N)n(CCOC)c(=O)[nH]c1=O,i,i,0.55,i,i,.,.,
CCCCNC(=O)C1CCN(Cc2ccc(OCc3ccccc3)c(OC)c2)CC1,i,i,-0.39,i,i,.,.,
CNCc1ccccc1Sc1ccc(OC)cc1,i,i,0.29,i,i,.,.,
Nc1cc(S(=O)(=O)N2CCCCC2)ccc1Oc1ccc(Cl)cc1,-9*,i,1.1,i,100*,112*,i,TMEM16A reconf=i;TMEM16A Ca cntr=i;Parental YFP cnt=-1.1;ClC-1 rat inh=-14
CCOC(=O)/C(C#N)=C/c1cc(C)n(-c2ccc(C)cc2)c1C,-9.6*,i,-0.21,i,i,110*,i,
COc1ccc(OC)c(C(=O)c2c(C)oc3cc([N+](=O)[O-])c(O)c([N+](=O)[O-])c23)c1,i,i,1.7,i,i,.,.,
COc1ccc(C(=O)NCc2ccc3c(c2)OCO3)cc1,i,i,0.58,i,i,.,.,
O=C(Nc1cccc(-c2nc3ccccc3[nH]2)c1)c1ccccn1,-13*,i,1.8,-7.1*,i,109*,i,
O=C(CSc1ccc(Cl)cc1Cl)N1CCC(c2nc3ccccc3s2)CC1,-15*,i,-1.3,i,100*,124*,i,TMEM16A reconf=i;TMEM16A Ca cntr=i;Parental YFP cnt=-0.98;ClC-1 rat inh=-6
CCc1ccc2c(CN3CCc4ccccc43)cc(=O)oc2c1,-13*,i,-0.32,i,i,83*,i,
CC(C)c1ccc(C(C)NCCS(=O)(=O)c2ccc(Br)cc2)cc1 (stereo not drawn),-8.9*,i,-4.7*,i,i,69*,0.14*,
O=C(NCc1ccccc1)c1cccc(COc2ccccc2Cl)c1,-12*,i,1.7,i,i,112*,i,
COc1c(C)cc(Br)cc1C(=O)Nc1ccc(Cc2ccncc2)cc1,-9.7*,i,0.07,i,100*,117*,i,TMEM16A reconf=i;TMEM16A Ca cntr=i;Parental YFP cnt=-0.9;ClC-1 rat inh=-10
COc1cccc(OC)c1NC(=O)CN1CCC(NC(=O)c2cccc(F)c2)CC1,i,i,-0.07,i,i,.,.,
Cc1ccc2nc(-c3ccc(NC(=S)NC4CC(C)(C)NC(C)(C)C4)cc3)sc2c1,-15*,i,-5.1*,i,i,125*,0.15*,
COCCN(CCOC)c1nc(-c2ccc(C)cc2)nc2ccccc12,-12*,i,0.25,i,i,86*,0.13*,
CC(=O)c1c(C(C)=O)c(C)n(-c2cccc3cccnc23)c1C,i,i,0.57,i,i,.,.,
O=C(NCc1cccnc1)c1ccc(COc2ccccc2Cl)cc1,i,i,-2.3,i,25*,.,.,TMEM16A reconf=19%*;TMEM16A Ca cntr=i;Parental YFP cnt=-1.1;ClC-1 rat inh=0
COc1ccc(Cl)cc1-n1c(=S)sc2c(=O)[nH]c(SCC(=O)C(C)(C)C)nc21,-9*,i,-0.21,i,100*,88*,0.14*,TMEM16A reconf=28%*;TMEM16A Ca cntr=i;Parental YFP cnt=-1.1;ClC-1 rat inh=-30
CCCC(=O)Oc1c(S(=O)(=O)c2ccc(C)cc2)c(C)nn1C(C)(C)C,-8.8*,i,-0.02,i,i,90*,i,
CCOc1ccccc1NC(=O)C(OC(=O)c1cc(C)oc1C)c1ccccc1 (stereo not drawn),i,i,-1.3,-7.9*,i,106*,i,
O=C1N(Cc2cccc(Cl)c2)C[C@@H]2C[C@@H](c3ccco3)N3CCC[C@@]123,-9.2*,i,0.07,i,i,88*,i,
CCn1c(SCC(=O)N/N=C/c2ccc(C)o2)nnc1-c1ccc(C(C)(C)C)cc1,i,i,-0.3,i,i,.,.,
SMILES,KCNK3 block,ANO1 activ,Kir21 inh,KCNK9 inh,TMEM16A inh,KCNK3 confirm,KCNK3 uninduced,others
C=CCOc1ccc(C(=O)c2ccccc2)c(OCC(=O)NC2(C#N)CCCC2)c1,-8.7*,i,1.6,i,i,90*,i,
COCCN(C(=O)COC(=O)c1c(NC(C)=O)sc(C)c1C)c1c(N)n(Cc2ccccc2)c(=O)[nH]c1=O,-9.4*,i,2,i,i,97*,i,
O=C(COC(=O)C1CCC1)NCCc1ccc(Cl)cc1Cl,i,i,1.1,i,i,.,.,
C=CCN(Cc1cccs1)C(=O)COc1ccc2c(c1)OCO2,i,i,.,.,.,.,.,
c1ccc(CN2CCC(Nc3nc(-c4cccs4)nc4ccccc34)CC2)cc1,-10*,i,-1,i,i,126*,0.14*,
Cc1ccc(NC(=S)Nc2cccnc2)c(S(=O)(=O)N2CCCCC2)c1,-12*,i,-0.57,i,i,110*,i,
CCc1cc(=S)n2c([nH]c3ccccc32)c1C#N,-9.3*,i,0.05,i,100*,137*,0.057*,TMEM16A reconf=26%*;TMEM16A Ca cntr=i;Parental YFP cnt=-0.88;ClC-1 rat inh=-22
CCOc1ccc(NC(=O)CSc2nnc(CNC(=O)c3ccco3)o2)cc1,i,i,2.3,i,i,.,.,
O=C(CN1CCN(Cc2ccc(Cl)cc2)C1=O)NCc1cccs1,i,i,0.98,i,i,.,.,TMEM16A reconf=i;TMEM16A Ca cntr=i;Parental YFP cnt=-1.1;ClC-1 rat inh=-4
COc1ccc(Br)cc1/C=N/N1CCN(Cc2ccccc2Cl)CC1,i,i,0.26,i,i,.,.,
O=C(NCCCSc1ccccc1)c1cc(Br)ccc1O,-8.8*,i,-0.73,i,100*,151*,0.12*,TMEM16A reconf=52%*;TMEM16A Ca cntr=i;Parental YFP cnt=-1.3;ClC-1 rat inh=-24
Cc1ccc2[nH]c3c(N4CCN(Cc5ccccc5)CC4)ncnc3c2c1,-10*,i,-1.8,i,100*,130*,0.11*,TMEM16A reconf=38%*;TMEM16A Ca cntr=i;Parental YFP cnt=-1.1;ClC-1 rat inh=-22
COC1(OC)C(/C=C/c2ccc(C)cc2)C(C#N)(C#N)C1(OC)OC (stereo not drawn),-10*,i,0.06,i,i,133*,0.14*,
